PubChem BioAssay (NCATS)
Inconclusive results are not listed. The source made the active and inactive calls. Unless noted, the call rests on the fitted dose curve; in most records, active means well fitted curve in the direction sought with a large enough effect; inconclusive means small, poorly fitted or top-dose-only effect, or another doubt; inactive means no such curve, though single readings can be large; an effect the other way counts as inactive or inconclusive.

What was measured:
[1] = Nrf2 qHTS screen for inhibitors: Validation (AID 493153; active means well fitted inhibition curve with a large enough effect in the main read-out, with a control signal flat, not every such curve was filed as active; further: potency means the concentration at half of the fitted maximal effect); details: Potency: luciferase luminescence; viability change: measured here: cytotoxicity max response
In short: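 Concentration-response test in A549 ARE_Fluc reporter cells (5% FBS OPTI-MEM), compound exposure 18-24 h at 37°C, 5% CO2. Cell viability measured first by CellTiter-Fluor fluorescence; ARE-driven luciferase luminescence then measured as Nrf2 activity.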

[2] = qHTS for Inhibitors of Cell Surface uPA Generation: Validation Assay (AID 493164);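 further: RAW 264.7 macrophage cells exposed to compound for 18 h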
In short: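 Compounds are titrated over seven points (2.45 nM–38.3 uM final) onto pre-plated RAW 264.7 cells and incubated for 18 h. Retained intracellular ATP, measured with ATP-Lite, indicates blocked lethal factor entry.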

[3] = biological target: Galactokinase (Homo sapiens) (UniProt P51570); test: qHTS Validation Assay for Inhibitors of Human Galactokinase (GALK) (AID 493189)
Sequence of Galactokinase (Homo sapiens) (P51570 whole entry, looked up): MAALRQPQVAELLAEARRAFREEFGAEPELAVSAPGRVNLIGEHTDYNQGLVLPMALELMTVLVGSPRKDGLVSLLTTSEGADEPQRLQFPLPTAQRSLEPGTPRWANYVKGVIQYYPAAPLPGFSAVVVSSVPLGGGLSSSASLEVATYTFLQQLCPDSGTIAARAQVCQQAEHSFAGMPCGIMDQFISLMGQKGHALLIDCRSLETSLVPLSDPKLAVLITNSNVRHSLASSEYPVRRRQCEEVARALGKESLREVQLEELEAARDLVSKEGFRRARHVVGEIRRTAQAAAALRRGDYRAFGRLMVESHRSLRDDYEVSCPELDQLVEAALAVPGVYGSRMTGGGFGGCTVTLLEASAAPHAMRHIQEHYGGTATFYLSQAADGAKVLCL
In short: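 GALK (5 nM) with 35 uM ATP and 100 uM galactose in HEPES pH8.0, MgCl2, NaCl, DTT, BSA; 1 h at room temperature. Residual ATP read by Kinase-Glo Plus luminescence after 10 min.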

[4] = Validation screen for small molecules that induce DNA re-replication in SW480 colon adenocarcinoma cells (AID 504364)
In short: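 Read-out: total Hoechst intensity of nuclei by fluorescence scanning imager; hits raise the fraction of nuclei with elevated DNA content. Cells received compound for 48 hr at 37 C before a 40 min stain.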

[5] = biological target: Phosphoglycerate kinase, glycosomal (Trypanosoma brucei brucei) (UniProt P07378); test: qHTS Validation Assay to Find Inhibitors of Phosphoglycerate Kinase (AID 504547); further: potency means the concentration at half of the fitted maximal effect
Sequence of Phosphoglycerate kinase, glycosomal (Trypanosoma brucei brucei) (P07378 whole entry, looked up): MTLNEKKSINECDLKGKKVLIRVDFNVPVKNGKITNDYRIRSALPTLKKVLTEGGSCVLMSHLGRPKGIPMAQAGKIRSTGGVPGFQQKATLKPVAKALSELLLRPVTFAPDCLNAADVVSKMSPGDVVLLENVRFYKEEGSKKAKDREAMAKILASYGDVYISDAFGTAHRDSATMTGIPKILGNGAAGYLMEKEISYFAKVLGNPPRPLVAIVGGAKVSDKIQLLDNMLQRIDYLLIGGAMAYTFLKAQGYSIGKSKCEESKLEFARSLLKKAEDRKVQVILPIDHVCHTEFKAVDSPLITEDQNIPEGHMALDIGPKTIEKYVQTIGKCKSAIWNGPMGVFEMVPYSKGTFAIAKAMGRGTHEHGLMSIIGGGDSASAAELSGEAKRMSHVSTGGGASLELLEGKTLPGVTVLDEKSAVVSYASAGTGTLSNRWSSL
In short: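 Compounds are pinned into the substrate/PGK mixture, and GAPDH (100nM final) is added to start the reaction by producing 1,3-BPG. After 60 minutes at room temperature, Kinase-Glo Plus is added and luminescence is measured 10 minutes later.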

[6] = biological target: phosphoglycerate mutase (Leishmania major) (UniProt Q4Q090); test: qHTS Validation Assay to Find Inhibitors of Phosphoglycerate Mutase (AID 504548); details: Potency: inhibition qHTS; further: series mostly up to about 58 µM
Sequence of phosphoglycerate mutase (Leishmania major) (Q4Q090 1-553): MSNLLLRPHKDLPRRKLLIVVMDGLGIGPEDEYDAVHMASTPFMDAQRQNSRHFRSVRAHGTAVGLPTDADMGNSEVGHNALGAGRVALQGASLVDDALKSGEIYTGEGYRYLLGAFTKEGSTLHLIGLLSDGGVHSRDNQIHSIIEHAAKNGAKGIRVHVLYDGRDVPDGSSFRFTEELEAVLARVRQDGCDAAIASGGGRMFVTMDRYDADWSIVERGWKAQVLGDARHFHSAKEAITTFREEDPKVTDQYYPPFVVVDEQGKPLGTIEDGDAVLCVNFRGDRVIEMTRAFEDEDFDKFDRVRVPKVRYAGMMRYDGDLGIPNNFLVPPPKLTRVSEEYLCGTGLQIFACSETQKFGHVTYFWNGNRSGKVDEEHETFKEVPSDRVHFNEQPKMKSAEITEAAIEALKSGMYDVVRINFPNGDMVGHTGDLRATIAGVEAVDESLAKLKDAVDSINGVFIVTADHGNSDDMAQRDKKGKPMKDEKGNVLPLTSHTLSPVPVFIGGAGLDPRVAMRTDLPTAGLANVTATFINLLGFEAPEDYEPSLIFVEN
In short: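 Lm PGAM 1.25nM final; 100 mM TEA pH 7.6, 5 mM MgCl2, 0.01% Tween-20; 45 min RT; Kinase-GloPlus, 10 min; end-point luminescence. Enzyme-free wells as negative controls.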

[7] = biological target: Ubiquitin carboxyl-terminal hydrolase 1 (Homo sapiens) (UniProt O94782); test: Inhibitors of USP1/UAF1: Pilot qHTS (AID 504865); further: nearly all actives have a fitted effect of over 35% in size; further: potency means the concentration at half of the fitted maximal effect
Sequence of Ubiquitin carboxyl-terminal hydrolase 1 (Homo sapiens) (O94782 whole entry, looked up): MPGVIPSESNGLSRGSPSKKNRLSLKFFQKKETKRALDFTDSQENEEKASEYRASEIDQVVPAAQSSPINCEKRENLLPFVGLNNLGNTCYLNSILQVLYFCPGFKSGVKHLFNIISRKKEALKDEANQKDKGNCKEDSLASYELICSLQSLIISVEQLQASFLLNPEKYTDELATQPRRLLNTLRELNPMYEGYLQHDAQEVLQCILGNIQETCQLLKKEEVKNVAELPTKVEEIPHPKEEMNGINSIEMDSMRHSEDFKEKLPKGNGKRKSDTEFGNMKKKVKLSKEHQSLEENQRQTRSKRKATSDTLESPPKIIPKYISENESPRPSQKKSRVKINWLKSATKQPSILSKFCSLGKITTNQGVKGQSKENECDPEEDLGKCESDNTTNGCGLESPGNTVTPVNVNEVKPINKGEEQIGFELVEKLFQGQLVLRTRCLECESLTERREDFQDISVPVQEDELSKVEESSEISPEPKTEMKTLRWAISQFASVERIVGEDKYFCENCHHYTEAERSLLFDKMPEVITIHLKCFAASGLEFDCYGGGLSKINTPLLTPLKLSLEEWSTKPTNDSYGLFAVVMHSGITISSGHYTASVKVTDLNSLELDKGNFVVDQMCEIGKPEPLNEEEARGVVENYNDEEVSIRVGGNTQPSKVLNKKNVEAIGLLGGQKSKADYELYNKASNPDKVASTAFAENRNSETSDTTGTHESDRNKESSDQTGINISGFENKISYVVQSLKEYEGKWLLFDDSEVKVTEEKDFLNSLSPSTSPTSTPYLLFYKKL
In short: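 USP1/UAF1 complex (1nM) preincubated with compound 15 min at room temperature, then Ub-Rho substrate (150nM final) added. Fluorescence read kinetically at 480/540 nm, 6 reads every 60 seconds. Buffer: 50mM HEPES pH 7.8, 0.5mM EDTA, 0.1 mg/ml BSA, 1mM TCEP, 0.01% Tween-20.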

[8] = qHTS for Inhibitors of ATXN expression: Validation (AID 588378); further: series mostly up to about 57 µM; nearly all actives have a fitted effect of over 75% in size
In short: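 Luminescence from an ATXN2-FFLuc reporter in HEK293 cells served as read-out after 24 h compound treatment at 37 degrees C; CellTiter-Fluor fluorescence was recorded first to assess viability.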

[9] = biological target: Peptidyl-prolyl cis-trans isomerase NIMA-interacting 1 (Homo sapiens) (UniProt Q13526); test: qHTS Validation Assay to Find Inhibitors of Pin1 (AID 504536; active means well fitted inhibition curve with a large enough effect in the polarisation, with a control signal flat, not every such curve was filed as active; the % refers to the polarisation)
Sequence of Peptidyl-prolyl cis-trans isomerase NIMA-interacting 1 (Homo sapiens) (Q13526 whole entry, looked up): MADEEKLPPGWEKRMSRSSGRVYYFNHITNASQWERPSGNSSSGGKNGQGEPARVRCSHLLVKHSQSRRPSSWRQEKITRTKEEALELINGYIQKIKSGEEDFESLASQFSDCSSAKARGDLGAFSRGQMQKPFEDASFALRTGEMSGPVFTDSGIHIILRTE
In short: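 Fluorescence polarization competition: compounds (titration) displace HiFluor-488-labeled Pin1-1b peptide from Pin1 (0.3 uM final) in pH 7.5 HEPES buffer with DTT, 10 min at room temperature; %Activity normalized to no-enzyme wells, curves fitted.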

[10] = qHTS for Inhibitors of ATXN expression: Validation of Cytotoxic Assay (AID 588349)
In short: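 Cytotoxicity counter-screen: HEK293 cells exposed to compound titrations, 72 hr, 37 degrees C. Read-out is intracellular ATP (CellTiter Glo luminescence) as a viability measure.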

[11] = biological target: DNA dC->dU-editing enzyme APOBEC-3G (Homo sapiens) (UniProt Q9HC16); test: qHTS for inhibitors of Vif-A3G interactions: Validation (AID 588379)
Sequence of DNA dC->dU-editing enzyme APOBEC-3G (Homo sapiens) (Q9HC16 whole entry, looked up): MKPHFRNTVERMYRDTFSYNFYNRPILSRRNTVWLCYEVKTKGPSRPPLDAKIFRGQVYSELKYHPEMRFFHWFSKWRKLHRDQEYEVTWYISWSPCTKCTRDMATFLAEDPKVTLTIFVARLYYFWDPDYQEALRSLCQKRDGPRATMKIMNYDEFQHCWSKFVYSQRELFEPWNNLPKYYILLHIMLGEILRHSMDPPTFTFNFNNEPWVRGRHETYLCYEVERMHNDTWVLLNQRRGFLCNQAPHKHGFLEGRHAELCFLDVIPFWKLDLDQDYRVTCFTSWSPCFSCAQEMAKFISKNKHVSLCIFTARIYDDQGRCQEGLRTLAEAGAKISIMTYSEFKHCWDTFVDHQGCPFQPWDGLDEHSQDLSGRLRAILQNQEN
In short: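 Yellow fluorescence (Ex 488, Em 500-530) of Vif-coexpressing HeLa A3G-eYFP cells, scanned by Acumen cytometer, reports blocked A3G degradation. Cells plated at 700/well overnight at 37 deg C before compound addition, then a further overnight compound incubation at 37 deg C.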

O=c1[nH]ccc2c(O)cccc12
-2.46%: viability change [1]
inactive: Potency [1] | outcome [2] | Potency [3] | Potency [4] | Potency [5] | Potency [6] | Potency [7] | Potency [8]

C=CCN1CCc2c(cc(O)c(O)c2Br)[C@@H](c2ccccc2)C1
-6.77%: viability change [1]
inactive: Potency [1] | outcome [2] | Potency [3] | Potency [9] | Potency [5] | Potency [6] | Potency [10]

NC(=Nc1ccccc1)NC(=O)c1nc(Cl)c(N)nc1N
inactive: Potency [1] | outcome [2] | Potency [3] | Potency [9] | Potency [5] | Potency [6] | Potency [7] | Potency [8]
-16.8%: viability change [1]

O=c1cc(O)cc(/C=C/c2ccc(O)c(O)c2)o1
inactive: Potency [1] | outcome [2] | Potency [3] | Potency [4] | Potency [6] | Potency [7] | Potency [10] | Potency [8]
-8.55%: viability change [1]
active: Potency [5] 1.69 µM

Nc1ncnc2c1ncn2C1CCCC1
4.78%: viability change [1]
inactive: Potency [1] | outcome [2] | Potency [4] | Potency [9] | Potency [5] | Potency [6] | Potency [7] | Potency [10]

Cc1cccc(C2CN(C)CCc3c2cc(O)c(O)c3Cl)c1 (stereo unspecified)
-5.5%: viability change [1]
inactive: Potency [1] | outcome [2] | Potency [3] | Potency [4] | Potency [6] | Potency [7]

O=c1oc(Cl)c(Cl)c2ccccc12
inactive: Potency [1] | outcome [2] | Potency [4] | Potency [9] | Potency [5]
-4.81%: viability change [1]

O=C(O)Cc1ccc(O)c(O)c1
9.81%: viability change [1]
inactive: Potency [1] | outcome [2] | Potency [4] | Potency [9] | Potency [5] | Potency [6] | Potency [7] | Potency [10] | Potency [8]

C=C1C[C@@]23CC[C@H]4[C@@](C)(CCC[C@@]4(C)C(=O)O)[C@@H]2CC[C@]1(O)C3
-13.4%: viability change [1]
inactive: Potency [1] | outcome [2] | Potency [9] | Potency [5] | Potency [6] | Potency [7] | Potency [8]

CSC(N)=NCCC[C@H](N)C(=O)O
-16.2%: viability change [1]
inactive: Potency [1] | outcome [2] | Potency [4] | Potency [9] | Potency [5] | Potency [7] | Potency [10] | Potency [8]

COc1cc(/C=C(\C#N)C(=O)c2ccc(O)c(O)c2)cc(I)c1O
inactive: Potency [1] | outcome [2] | Potency [4] | Potency [6] | Potency [8]
-22%: viability change [1]
active: Potency [5] 2.13 µM | Potency [7] 50.1 µM

N[C@@H](Cc1c[nH]c2ccccc12)C(=O)O
-4.03%: viability change [1]
inactive: Potency [1] | outcome [2] | Potency [4] | Potency [9] | Potency [5] | Potency [6] | Potency [7] | Potency [10] | Potency [8]

CCc1ccc2c(-c3cccc(Cl)c3)nc(=O)n(CC)c2n1
1.57%: viability change [1]
inactive: Potency [1] | outcome [2] | Potency [9] | Potency [5] | Potency [6] | Potency [7] | Potency [10] | Potency [8] | Potency [11]

CCC(=O)N1CCN(C(=O)c2ccccc2)CC1
inactive: Potency [1] | outcome [2] | Potency [4] | Potency [9] | Potency [5] | Potency [6] | Potency [7] | Potency [10] | Potency [8]
1.55%: viability change [1]

CC(=O)SC1CC2=CC(=O)CC[C@]2(C)C2CC[C@@]3(C)C(CC[C@@]34CCC(=O)O4)C12 (stereo partly specified)
-9.73%: viability change [1]
inactive: Potency [1] | outcome [2] | Potency [9] | Potency [5] | Potency [6] | Potency [7] | Potency [10]

CCCCOc1cc(CC2CNC(=O)N2)ccc1OC (stereo unspecified)
4.87%: viability change [1]
inactive: Potency [1] | outcome [2] | Potency [4] | Potency [9] | Potency [5] | Potency [6] | Potency [7] | Potency [10] | Potency [8]

CC(=O)/C(C)=N/O
20.6%: viability change [1]
inactive: Potency [1] | outcome [2] | Potency [4] | Potency [5] | Potency [6] | Potency [7] | Potency [10] | Potency [8]

C[C@@H](NCCc1ccc(O)cc1)[C@@H](O)c1ccc(O)cc1
9.14%: viability change [1]
inactive: Potency [1] | outcome [2] | Potency [4] | Potency [9] | Potency [5] | Potency [7] | Potency [10] | Potency [8]

C[C@H]1CC2C3CCC4=CC(=O)C=C[C@]4(C)[C@@]3(Cl)[C@@H](O)C[C@]2(C)[C@@]1(O)C(=O)CO (stereo partly specified)
active: Potency [1] 0.0164 µM
4.17%: viability change [1]
inactive: outcome [2] | Potency [9] | Potency [5] | Potency [6] | Potency [7] | Potency [10] | Potency [8]

Cn1c(=O)c2[nH]c(C3CCCC3)nc2n(C)c1=O
1.08%: viability change [1]
inactive: Potency [1] | outcome [2] | Potency [4] | Potency [9] | Potency [5] | Potency [6] | Potency [7] | Potency [10] | Potency [8]

CCCCCCC(=O)OC1CC(C)(C)NC(C)(C)C1
2.37%: viability change [1]
inactive: Potency [1] | outcome [2] | Potency [9] | Potency [5] | Potency [6] | Potency [7] | Potency [10]

NC(N)=[N+]1CCc2ccccc2C1
inactive: outcome [2] | Potency [4] | Potency [9] | Potency [5] | Potency [7] | Potency [8]
active: Potency [1] 16.4 µM
6.22%: viability change [1]

CC(C)NC[C@H](O)COc1ccc(CC(N)=O)cc1
inactive: Potency [1] | outcome [2] | Potency [4] | Potency [9] | Potency [5] | Potency [6] | Potency [7] | Potency [10] | Potency [8] | Potency [11]
-0.176%: viability change [1]

Oc1ccc(/C=C/c2ccc(/C=C/c3ccc(O)cc3)c(Br)c2)cc1
inactive: Potency [1] | outcome [2] | Potency [9] | Potency [5] | Potency [6] | Potency [7]
2.12%: viability change [1]

Cc1cc(Cn2cnc3c2C[C@@H](C(=O)O)N(C(=O)C(c2ccccc2)c2ccccc2)C3)ccc1N
inactive: Potency [1] | outcome [2] | Potency [9] | Potency [5] | Potency [6] | Potency [7] | Potency [10] | Potency [8]
6.54%: viability change [1]
